This is part of a sample that, as a whole, favours compounds with a hit. Of some 83,000 tested, about 20% had one in any assay.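 96-well plates, one dose, 48 hours. Percent growth reported; active if below 10.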 Activity calls are given as the source filed them.
Each compound was assayed on CAKI-1 renal (assay: NCI-60 one-dose screen, 48 h (100 = growth as untreated, 0 = no growth, -100 = all killed)). Conditions: 10 µM unless noted.

| SMILES | growth |
| --- | --- |
| OC(c1ccccc1)(c1ccccc1)c1ccccc1-c1ccccc1 | 84.2% (inactive) |
| Clc1ccc(-c2nc(-c3c[nH]c4ncccc34)cs2)cc1 | 49.4% [100 µM] (inactive) |
| CC(=O)c1cc(-c2ccccc2N)n(-c2ccc3c(c2)OCO3)c1C | 41.7% (inactive) |
| CC1O[C@@H]2C[C@@](O)([C@H]1O)n1c3ccccc3c3c4c(c5c6ccccc6n2c5c31)C(=O)NC4=O (stereo not given in full) | 28% (inactive) |
| COC(=O)/C(CCC=C(C)C)=C1\[C@@H](OC(C)=O)C[C@@]2(C)[C@H]1CC(=O)[C@H]1[C@@]3(C)CCC(N4CCCC4)[C@@H](C)[C@@H]3CC[C@@]12C (stereo not given in full) | 106% (inactive) |
| CN(C)c1ccc(/C=C2/C=C(c3ccccc3)OC2=O)cc1 | 91.3% (inactive) |
| COc1cc(-c2nc3occn3c2-c2ccnc(NCCCNS(=O)(=O)c3ccccc3)n2)ccc1F | 29.7% (inactive) |
| O=C(Nc1ccccc1)c1sc(-c2ccccc2)cc1O | 90.6% (inactive) |
| CCOC(=O)c1c2c(n3c1NCC3)-c1ccccc1C2=O | 89.9% (inactive) |
| C/C(=N\Nc1nc(C)cs1)c1cc2ccccc2o1 | 75.9% (inactive) |
| CCOC(=O)C1=C(c2ccccc2)N=c2s/c(=C/c3ccc(Br)cc3)c(=O)n2C1c1ccc(O)cc1 (stereo not given) | 62.2% (inactive) |
| COc1ccc(C2CC(c3ccc(Nc4nc(Nc5ccc(F)cc5)nc(Nc5ccc(F)cc5)n4)cc3)=NN2C(C)=O)cc1 (stereo not given) | 90.6% (inactive) |
| c1ccc2cc(Cn3c[n+](Cc4ccc5ccccc5c4)c4ccccc43)ccc2c1 | 84.7% (inactive) |
| CN1CCN(c2ccc3c(c2)nc(NNC(=O)c2cnccn2)c2cccn23)CC1 | 22.5% (inactive) |
| Cc1cc(C)c(-c2c(O)c(Br)c(-c3c(C)cc(C)c(Br)c3C)c(O)c2Br)c(C)c1Br | 5.75% (active) |
| CCCCCCCCCCCCCCCCCCOc1ccccc1CC(=O)NCC[N+]1(C)CCOCC1 | 98.6% (inactive) |
| O=C(/C=C/c1cccc(Cl)c1)c1cccc(OCCCCOc2cccc(C(=O)/C=C/c3cccc(Cl)c3)c2)c1 | 75.7% (inactive) |
| Cc1ccc(-c2nc(C#N)c(S(=O)(=O)NCCO)o2)cc1 | 71% (inactive) |
| NC(=O)c1ccc(NC(=O)c2oc3ccccc3c2-c2cnn(-c3ccccc3)c2)cc1 | -29.4% [50 µM] (active) |
| O=C(CBr)CN1C(=O)c2ccccc2C1=O | 98.6% (inactive) |

| SMILES | growth |
| --- | --- |
| CCN(CC)c1ccc(/C=C\c2cc(C)c3cc(C)ccc3n2)cc1 | 28.5% (inactive) |
| C=CCN=C(N)SCCCCCCSC(N)=NCC=C | 97.7% (inactive) |
| Clc1nn2c(Cn3cnc4c(NCc5ccccc5)ncnc43)nnc2c2ccccc12 | 3.56% (active) |
| CCOC(=O)c1ccc2c(c1)c1c(C)c3ccncc3c(C)c1n2C | -10.4% (active) |
| CCCCCCCCn1ccc2cc(NC(=O)Cn3cc(CN4CCCCCC4)nn3)ccc21 | -39.9% (active) |
| N#CC(C#N)N=Nc1ccc(Cl)cc1Cl | 70.8% (inactive) |
| Brc1ccc(-c2cnc3nonc3n2)cc1 | 59.7% (inactive) |
| COc1cccc(C(=O)OCC(O)C(=O)NC23CC4CC(CC(C4)C2)C3)c1 (stereo not given) | 99.8% (inactive) |
| O=C(Nc1cccc(NC(=O)C2CCCCC2)c1)c1ccccn1 | 94.9% (inactive) |
| Cc1cc(C)cc(Nc2ccc([N+](=O)[O-])c(NCCN3CCOCC3)n2)c1 | 37.4% (inactive) |
| O=C(Nc1cccnc1Nc1ccc(Cl)cc1)c1cn(Cc2ccc(F)cc2)nn1 | 93.1% (inactive) |
| Cn1c(=O)c2c(c3ccccc31)OC(N)=C(C#N)C21C(=O)c2ccccc2C1=O | 84.2% (inactive) |
| COc1cccc(/C=C2\COc3ccc(O)cc3C2=O)c1 | 80.4% (inactive) |
| CCc1cccc(Sc2cc(C(=O)N3Cc4ccc(OCCN(C)C)cc4C3)ccc2O)c1 | 83.5% (inactive) |
| C=C(CN1CC=CCC1)[C@@H]1CC[C@]2(CO)CC[C@]3(C)[C@H](CC[C@@H]4[C@@]5(C)CC[C@H](O)C(C)(C)[C@@H]5CC[C@]43C)[C@@H]12 | 106% (inactive) |
| COc1ccc(/C(C)=C(\c2ccc(Cl)cc2)c2ccc(OCCN3CCCC3)cc2)cc1 | 24.4% (inactive) |
| CC/C(Cc1ccccc1)=C(\c1ccc(OCCN2CCCCCC2)cc1)c1ccc(OC(=O)NCc2ccccc2)cc1 | 93.8% (inactive) |
| N=c1sc(Cc2cc(Cl)ccc2Cl)cn1CC(=O)c1ccccc1 | 21.1% (inactive) |
| Cc1cc(C(=O)Nc2cc(Nc3ncccc3-c3ncnc4nc[nH]c34)ccc2F)cc(C(F)(F)F)c1 | 15.4% (inactive) |
| C[C@@H]1O[C@@H](O[C@@H]2C[C@H](c3ccc4c(c3O)C(=O)C3=C(C4=O)[C@@]4(O)C(=O)C[C@](C)(O)C[C@@]4(O)C=C3)O[C@H](C)[C@H]2O)C[C@H](O)[C@@H]1O | 88.1% (inactive) |

Source: PubChem BioAssay (NCI)
